Unmarked numbers belong to inactive results. How the calls were made is not given here.

Z-score data for 36 compounds are collected here from PubChem BioAssay.

The nature of this test: P. aeruginosa biofilm formation inhibitors, primary screen, PAO1 strain, BacTiter-Glo luminescence, LB-PBS (AID 1144). As to conditions: 12 h, higher = more signal.
On to `CC(CCN1CCCc2nc(C)c(C)cc21)=NOC(C)CN1CCCCc2nc(C)c(C)cc21` (stereo unspecified), for which the z-score is -0.624.
With `CCN1C(=O)[C@@H]2[C@H]3C(=CC[C@@H]2C1=O)C1(OCCCO1)[C@H]1O[C@H]1[C@H]3O` the figure was 0.291; with `Cc1ccc(S(=O)(=O)N[C@@H]2COC(=O)[C@@H](C)COC(=O)CC=C[C@H]2C)cc1`, -0.736; with `COC(=O)C1=C(C)N(Cc2ccccc2)[C@]23O[C@](C(=O)OC)(C(=O)N2[C@@H]1c1ccccc1)C(C(=O)OC)=C3C(=O)OC`, -1.25.
In the case of `CC(C)CON=C1C[C@@H](O)[C@@H](O)[C@@H]2[C@@H]3C(=O)N(c4ccc(F)cc4F)C(=O)[C@@H]3CC[C@H]12`, the z-score was -0.359.
The result for `CCOC(=O)CCN1C(=O)[C@H]2[C@H]3[C@H](O)[C@H](O)CC(=NOCC(C)C)[C@H]3CC[C@H]2C1=O` reads 0.256.
For `CC(C)=CCCC(C)=CCON=C1C[C@@H](O)[C@@H](O)[C@@H]2[C@@H]3C(=O)N(C(C)(C)C)C(=O)[C@@H]3CC[C@H]12`, the z-score is -0.625.
As to `C[C@H]1CC[C@H]2C(=O)O[C@H](COc3ccc(C(C)(C)C)cc3)CN2[C@@H]1c1ccc(Br)cc1`, the z-score is -0.239.
The result for `COC(=O)CC=C[C@@H](C)[C@@H](C=NO[C@@H]1O[C@H](COC(C)=O)[C@@H](OC(C)=O)[C@H](OC(C)=O)[C@H]1OC(C)=O)NS(=O)(=O)c1ccc(C)cc1` reads -0.202.
On to `CCOC(=O)[C@H](CC(C)C)NC(=O)CCC1CC(OC(=O)NCc2cccc3ccccc23)CC2(CCCC(COC(=O)NCc3ccncc3)O2)O1` (stereo partly specified), for which the z-score is -0.243.
Regarding `CC(CCN1CCCc2nc(C)c(C)cc21)=NO[C@@H](C)c1cc(-c2c(C)cc(C)cc2C)no1`, the z-score is -0.501.
With `O=C1[C@H]2[C@H]3[C@H](O)[C@H](O)CC(=NO[C@@H]4O[C@H](CO)[C@@H](O)[C@H](O)[C@H]4O)[C@H]3CC[C@H]2C(=O)N1c1cccc(Oc2ccccc2)c1` the figure was 0.257.
Consider `CCOC(=O)NN=C1C[C@@H](O)[C@@H](O)[C@@H]2[C@@H]3C(=O)N(c4ccc(F)cc4F)C(=O)[C@@H]3CC[C@@H]12`, for which the z-score is 0.449.
Regarding `C[C@H]1CC[C@H]2C(=O)OC(CO)CN2[C@@H]1c1ccc(Br)cc1` (stereo partly specified), the z-score is -1.21.
Consider `Cn1c(=O)n2n(c1=O)[C@H]1[C@H](O)[C@@H]3O[C@@H]3C(=NOCc3ccccc3)[C@H]1CC2`, for which the z-score is -0.53.
`O=c1n(-c2ccccc2)c(=O)n2n1CC[C@@H]1C(=NOCc3ccccc3)[C@H]3O[C@H]3[C@@H](O)[C@@H]12`: the z-score was 0.251.
Turning to `C[C@@H]1CC[C@H]2C(=O)O[C@@H](Cc3ccccc3)CN2[C@H]1c1ccc(Br)cc1`, the z-score was 0.502.
The result for `CO[C@H]1COC(=O)[C@@H](C)COC(=O)[C@H](C)NC(=O)CC=C[C@H]1C` reads 0.371; that for `CO[C@H]1COC(=O)CC=C[C@H](C)[C@@H](OC)COC(=O)[C@@H](C)COC(=O)CC=C[C@@H]1C`, 0.0344.
Consider `COC(=O)CC=C[C@@H](C)[C@@H](C=NOCC[C@@H]1C=C[C@H](OC(C)=O)[C@@H](COC(C)=O)O1)NS(=O)(=O)c1ccc(C)cc1`, for which the z-score was 0.493.
Take `CCOC(=O)CCN1C(=O)[C@H]2[C@H]3[C@H](O)[C@H](O)CC(=NNC(=O)OCc4ccccc4)[C@@H]3CC[C@H]2C1=O`: the z-score was -0.143.
The result for `CC(C)=CCCC(C)=CCON=C1C[C@@H](O)[C@@H](O)[C@@H]2[C@@H]3C(=O)N(Cc4ccccc4)C(=O)[C@@H]3CC[C@@H]12` reads 0.603; that for `C[C@@H](ON=C1[C@H]2CCn3c(=O)n(-c4ccccc4)c(=O)n3[C@H]2[C@H](O)[C@@H]2O[C@H]12)c1cn([C@@H]2COC[C@H]2O)nn1`, 0.58.
On to `COc1cc(O)c(C(=O)C=Cc2ccc3c(c2)OCO3)c(OC)c1`, for which the z-score was 1.1.
On to `COC(=O)CC=C[C@@H](C)[C@@H](C=NO[C@H](C)c1cn([C@H](CO)Cc2ccccc2)nn1)NS(=O)(=O)c1ccc(C)cc1`, for which the z-score was 0.92.
On to `COc1ccc(O[C@H]2C=C[C@@H](c3ccccc3)O[C@@H]2COC(=O)CCC(C)=NO[C@@H]2O[C@H](COC(C)=O)[C@@H](OC(C)=O)[C@H](OC(C)=O)[C@H]2OC(C)=O)cc1`, for which the z-score is -0.333.
The result for `CCOC(=O)NN=C1C[C@@H](O)[C@@H](O)[C@@H]2[C@@H]3C(=O)N(Cc4ccc5c(c4)OCO5)C(=O)[C@@H]3CC[C@H]12` reads 1.46; that for `CCOC(=O)[C@H](CC(C)C)NC(=O)CCC1CC(OC(=O)NCc2cccc3ccccc23)CC2(CCCC(COC(=O)NCCC(C)C)O2)O1` (stereo partly specified), -1.52.
For the compound `CC(C)=CCCC(C)=CCON=C1C[C@@H](O)[C@@H](O)[C@@H]2[C@@H]3C(=O)N(C[C@@H]4CCCO4)C(=O)[C@@H]3CC[C@H]12`, the z-score was 0.175.
In the case of `CC=CC1=C(CO)C(=O)[C@@H]2O[C@@H]2C1=O`, the z-score was -0.36.
As to `CO[C@H]1COC(=O)CCC[C@@H](C)[C@H](OC)COC(=O)[C@@H](C)NC(=O)CC=C[C@@H]1C`, the z-score was -0.231.
In the case of `COc1ccc(O[C@H]2C=C[C@@H](c3ccccc3)O[C@@H]2COC(=O)CCC(C)=NOC[C@@H](O)[C@H]2O[C@@H]3OC(C)(C)O[C@@H]3[C@H]2O)cc1`, the z-score is -0.108.
For `O=C(NN=C1C[C@@H](O)[C@@H](O)[C@@H]2[C@@H]3C(=O)N(Cc4ccccc4)C(=O)[C@@H]3CC[C@@H]12)OCc1ccccc1`, the z-score is -0.526.
Turning to `CCOC(=O)[C@H](CC(C)C)NC(=O)CCC1CC(OC(=O)NCc2cccc3ccccc23)CC2(CCCC(COC(=O)NCCc3ccc(Cl)cc3)O2)O1` (stereo partly specified), the z-score was -1.39.
As for `CO[C@@H]1C=CCC(=O)N2CCC[C@H]2C(=O)OC[C@@H](C)C(=O)OC[C@H]1C`, the z-score was -1.23.
With `CC(C)CON=C1C[C@@H](O)[C@@H](O)[C@@H]2[C@@H]3C(=O)N(C4CCCCC4)C(=O)[C@@H]3CC[C@H]12`, the z-score is -0.52.
